Source: PubChem (several laboratories)
CTSL1 counter: counter-screen for PFM18AAP inhibitors: inhibitors of F. hepatica cathepsin L1 | AID 1906 | recombinant F. hepatica cathepsin L1, Z-Leu-Arg-MCA fluorescence | inhibition, % at 5.96 µM | hit rate 0.49% among 300,000;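 active = inhibition above the mean of all tested compounds plus 3 SD, set per screening campaign, cut at about 17% in these data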;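 note: 0% = plate median of test compound wells and 100% = 1 µM Z-Phe-Ala-diazomethylketone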
LANA-H2B inh: blocks KSHV LANA binding to histone H2A/H2B. cell-free LANA-H2A/H2B peptide, fluorescence polarization. inhibition, % (test concentration not listed). Q9QR71. hit rate 0.6% among 320,000; in the data active = inhibition mostly above about 10%, no sharp cut-off; inactive = mostly below about 6.7%
HDAC3 inh: inhibitors of human histone deacetylase 3 | recombinant HDAC3, fluorogenic peptide/trypsin coupled, fluorescence | inhibition, % at 8.3 µM | hit rate 0.15% among 320,000; in the data active = inhibition above about 26%, passing the limit was not always enough
Target sequence (O15379 whole entry, looked up): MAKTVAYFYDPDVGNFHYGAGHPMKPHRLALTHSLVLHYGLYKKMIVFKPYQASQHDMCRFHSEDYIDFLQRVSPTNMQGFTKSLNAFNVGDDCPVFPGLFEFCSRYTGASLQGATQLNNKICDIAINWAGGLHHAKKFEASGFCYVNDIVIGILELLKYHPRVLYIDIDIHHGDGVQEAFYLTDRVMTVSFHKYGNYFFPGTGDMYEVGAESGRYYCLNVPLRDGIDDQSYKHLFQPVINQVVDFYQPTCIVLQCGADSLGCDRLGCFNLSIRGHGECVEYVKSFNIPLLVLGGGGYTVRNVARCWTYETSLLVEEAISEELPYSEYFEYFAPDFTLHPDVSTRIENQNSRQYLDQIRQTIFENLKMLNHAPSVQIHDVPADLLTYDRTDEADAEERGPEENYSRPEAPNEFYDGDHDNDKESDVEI
m5-HT2A agonist: activates the mouse 5-HT2A serotonin receptor | activation, % at 7.6 µM | P35363 | hit rate 0.66% among 360,000 | CHO-K1 mHTR2A beta-arrestin complementation, luminescence; percent of 30 µM serotonin response;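 active = activation above a run cutoff, the mean activation of all tested compounds plus 3 SD, cut at about 14% in these data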;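 note: 0% = plate median of compound wells and 100% = 30 µM serotonin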
* hit, by the source's call; ! = not confirmed by another sample. The list is not random: actives were taken first. Their share in the collection is about 1.7%.

Results for CNC(=O)COC(=O)c1cc(F)c(F)cc1Cl ?
CTSL1 counter: 0; LANA-H2B inh: 20*; HDAC3 inh: -8; m5-HT2A agonist: 2

How did CS(=O)(=O)C1=NSC2=NC(=O)/C(=C\c3ccc(OC(=O)c4ccco4)cc3)C(=N)N21 do in these assays?
CTSL1 counter: -4; LANA-H2B inh: 0; HDAC3 inh: 35*

How did O=C(c1ccccc1)n1nnc2ccccc21 do in these assays?
CTSL1 counter: 0; LANA-H2B inh: 3; HDAC3 inh: 96*; m5-HT2A agonist: 5

What do the screens show for `COc1cccc(OC)c1C(=O)NCCNc1nc2cc(C)cc(C)c2cc1C#N`?
m5-HT2A agonist: 2

Results for COc1ccc(-c2nc3c(=O)n(C)c(=O)[nH]c3n2CCc2ccccc2)cc1 ?
CTSL1 counter: -1; LANA-H2B inh: 20*!; HDAC3 inh: -14; m5-HT2A agonist: 3

How did CCc1sc(C(=O)N2CCN(C(=O)c3ccccc3)CC2)cc1C do in these assays?
LANA-H2B inh: -7; HDAC3 inh: -2; m5-HT2A agonist: -10

What do the screens show for `Cc1ccccc1CC(=O)Nc1ccc(S(=O)(=O)N2CCN(C)CC2)cc1`?
CTSL1 counter: -4; LANA-H2B inh: 4; m5-HT2A agonist: -3

How did COCCN(CCOC)S(=O)(=O)c1ccc(C(=O)Nc2nc(-c3ccncc3)cs2)cc1 do in these assays?
CTSL1 counter: 2; LANA-H2B inh: 3; HDAC3 inh: -5; m5-HT2A agonist: 2

What do the screens show for `O=C(Nc1ccccc1C(=O)O)c1cccc(S(=O)(=O)Nc2ccc(Br)cc2)c1`?
CTSL1 counter: 8; LANA-H2B inh: 19*; HDAC3 inh: 3; m5-HT2A agonist: 4

Results for COc1ccc(Cl)cc1NC(=O)c1cc(-c2ccc(C)cc2O)n[nH]1 ?
CTSL1 counter: -2; LANA-H2B inh: 23*; HDAC3 inh: -1; m5-HT2A agonist: -4

Results for CC1C(O)=C(c2ccccc2)P(=O)(Cc2ccccc2)C1C (configuration not stated) ?
m5-HT2A agonist: 4

What do the screens show for `Cc1ccc(CNS(=O)(=O)c2ccc(F)c(F)c2)n1C`?
CTSL1 counter: 24*; LANA-H2B inh: -3; HDAC3 inh: 4; m5-HT2A agonist: -3

What do the screens show for `Cc1cccc(NC(=O)COC(=O)Cc2cccc(C(F)(F)F)c2)c1C`?
CTSL1 counter: 1; LANA-H2B inh: active; HDAC3 inh: -5; m5-HT2A agonist: -2

What do the screens show for `O=C(O)c1cccc(S(=O)(=O)Nc2cccc(S(=O)(=O)N3CCCC3)c2)c1`?
LANA-H2B inh: -11; HDAC3 inh: 1; m5-HT2A agonist: -3

How did C=CCn1c(=NC(=O)c2sc3ccccc3c2Cl)sc2cc(S(N)(=O)=O)ccc21 do in these assays?
CTSL1 counter: -1; LANA-H2B inh: 0; HDAC3 inh: -5; m5-HT2A agonist: 1

What do the screens show for `COc1ccc(OC)c(N2C(=NC(=O)C3CCCCC3)SC3CS(=O)(=O)CC32)c1` (configuration not stated)?
CTSL1 counter: 1; LANA-H2B inh: 9; HDAC3 inh: 2; m5-HT2A agonist: 11

Results for O=C(CN(Cc1ccco1)C(=O)CNS(=O)(=O)c1ccc(F)cc1)NCc1ccco1 ?
CTSL1 counter: -6; LANA-H2B inh: 0; HDAC3 inh: 3; m5-HT2A agonist: -1

What do the screens show for `COc1cccc(-c2c(-c3cc(OC)cc(OC)c3)n(C)c3ccc(-c4ccc5[nH]ccc5c4)cc23)c1`?
LANA-H2B inh: -4; HDAC3 inh: -15; m5-HT2A agonist: 8

How did Cn1c(=O)c(N)c2c3c(c(Br)ccc31)C(=O)c1ccccc1-2 do in these assays?
CTSL1 counter: 14; LANA-H2B inh: 43*; HDAC3 inh: 2; m5-HT2A agonist: -2

Results for CC1CC(C)CN(S(=O)(=O)c2cccc(C(=O)OCCN3CCCC3=O)c2)C1 (configuration not stated) ?
CTSL1 counter: 18*; LANA-H2B inh: 4; HDAC3 inh: 5; m5-HT2A agonist: 0

How did O=C(c1ccccc1F)N1CCN(S(=O)(=O)c2ccc3c(c2)OCCO3)CC1 do in these assays?
CTSL1 counter: -2; LANA-H2B inh: -5; HDAC3 inh: 32*; m5-HT2A agonist: -1

What do the screens show for `O=C(CC(c1ccccc1)(c1ccccc1)c1ccccc1)N[C@@H](Cc1ccccc1)C(=O)O`?
CTSL1 counter: 0; LANA-H2B inh: 16*; HDAC3 inh: -1; m5-HT2A agonist: 0

What do the screens show for `COc1ccc2oc(=O)c(C(=O)NCc3ccc4c(c3)OCO4)cc2c1`?
CTSL1 counter: 3; LANA-H2B inh: 4; HDAC3 inh: 0; m5-HT2A agonist: 2

Results for COc1ccc2ccccc2c1/C=N\NC(=O)c1cccnc1 ?
CTSL1 counter: 4; LANA-H2B inh: 2; HDAC3 inh: 0; m5-HT2A agonist: -3

What do the screens show for `O=C(Nc1ccccc1O)c1ccc([N+](=O)[O-])cc1`?
CTSL1 counter: 4; LANA-H2B inh: 1; HDAC3 inh: 53*; m5-HT2A agonist: 9

Results for CCOC(=O)c1ccc(NC(=O)CSC2=NN3CCCC(=O)N=C3S2)cc1 ?
CTSL1 counter: 4; LANA-H2B inh: -2; HDAC3 inh: -5; m5-HT2A agonist: 7

Results for CSc1nsc(SCC(=O)Nc2ccc(C(N)=O)cc2)n1 ?
CTSL1 counter: 0; LANA-H2B inh: 31*; HDAC3 inh: 1; m5-HT2A agonist: 5

What do the screens show for `C=CC[C@H](CC(=O)N(CCO)Cc1ccccc1)C(=O)NC[C@H](OC(=O)[C@@H](CC=C)CC(=O)OC(C)(C)C)c1ccccc1`?
LANA-H2B inh: 0; HDAC3 inh: 31*; m5-HT2A agonist: -9

What do the screens show for `CCn1c(C)c(C(=O)c2ccccc2)c(C#N)c1C(=O)O`?
CTSL1 counter: 18*; LANA-H2B inh: -4; HDAC3 inh: -2; m5-HT2A agonist: -4

What do the screens show for `COc1cc(C2=NOC(C(=O)NCc3ccccn3)C2)cc(OC)c1OC` (configuration not stated)?
CTSL1 counter: 0; LANA-H2B inh: -3; HDAC3 inh: -13; m5-HT2A agonist: 3

How did CN(CC(=O)Nc1cccc(F)c1)C(=O)c1ccc(OCc2ccccc2)cc1 do in these assays?
LANA-H2B inh: 2; HDAC3 inh: 1; m5-HT2A agonist: 3

How did Cc1cc(S(=O)(=O)Nc2noc3ccccc23)ccc1F do in these assays?
CTSL1 counter: 3; LANA-H2B inh: 5; HDAC3 inh: 3; m5-HT2A agonist: -2

What do the screens show for `CCCCN1C(=O)CC(SC2CC(=O)N(CCCC)C2=O)C1=O` (configuration not stated)?
m5-HT2A agonist: -6

What do the screens show for `CC1(C)CC(=O)C(C(=O)c2ccccc2)C(=O)C1Cl` (configuration not stated)?
CTSL1 counter: -2; LANA-H2B inh: -2; HDAC3 inh: 1; m5-HT2A agonist: -1

What do the screens show for `NNc1nc2cc3c(cc2s1)OCCO3`?
CTSL1 counter: -1; LANA-H2B inh: 1; HDAC3 inh: -3; m5-HT2A agonist: -3

What do the screens show for `CCCNC(=O)c1cc(C2CCCCN2C(=O)c2ccc3c(c2)CCO3)on1` (configuration not stated)?
m5-HT2A agonist: 0

How did O=C(CCc1nc2ccccc2[nH]1)Nc1ccccc1 do in these assays?
CTSL1 counter: -6; m5-HT2A agonist: -6

What do the screens show for `O=C(NCc1ccco1)/C(=C/c1ccco1)NC(=O)c1ccco1`?
CTSL1 counter: 19*; LANA-H2B inh: 17; HDAC3 inh: 3; m5-HT2A agonist: -1
